High-throughput results: PubChem BioAssay, National Center for Advancing Translational Sciences (NCATS)
Most compounds without a hit are left out; they make up all but 7.5% or so of the library.
Rab9 prom act: qHTS Assay for Rab9 Promoter Activators; Huh7 Rab9 promoter-luciferase reporter, luminescence, 24 h; 320,000 compounds, 2.8% hits; AID 485297, 2010; Potency, µM (titrated, usually from 9.22 µM), actives largely listed as activators; further: nearly all actives have a fitted effect of over 60% in size
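Promoter activation is measured as luciferase luminescence in Huh7 cells stably transfected with a Rab9 promoter–luciferase construct, following 24 h compound exposure at 37 °C and 10 min reagent incubation at ambient temperature.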
Luc counter: Counterscreen for Luciferase (Kinase-Glo TM) Inhibition; Luciferin 4-monooxygenase (Photuris pensylvanica), Q27757; Kinase-Glo luciferase, ATP luminescence, 8 min; Potency, µM (top dose mostly 38.3 µM), usual class: inhibitors; 200,000 compounds, 0.28% hits; AID 1379, 2008; further: nearly all actives have a fitted effect of over 60% in size
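Inhibition of Kinase-Glo luciferase light generation was assessed at 10 uM ATP in pH 7.2 imidazole buffer, with luminescence measured after eight minutes at ambient temperature.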
FLuc counter: qHTS profiling assay for firefly luciferase inhibitor/activator using purifed enzyme and Km concentrations of substrates (counterscreen for miR-21 project); purified FLuc, Km substrates, luminescence inhibition; Potency, µM (titrated, usually from 57.5 µM), actives largely listed as inhibitors; 360,000 compounds, 6.9% hits; AID 588342, 2011; further: nearly all actives have a fitted effect of over 55% in size
Target sequence (P08659 whole entry, looked up): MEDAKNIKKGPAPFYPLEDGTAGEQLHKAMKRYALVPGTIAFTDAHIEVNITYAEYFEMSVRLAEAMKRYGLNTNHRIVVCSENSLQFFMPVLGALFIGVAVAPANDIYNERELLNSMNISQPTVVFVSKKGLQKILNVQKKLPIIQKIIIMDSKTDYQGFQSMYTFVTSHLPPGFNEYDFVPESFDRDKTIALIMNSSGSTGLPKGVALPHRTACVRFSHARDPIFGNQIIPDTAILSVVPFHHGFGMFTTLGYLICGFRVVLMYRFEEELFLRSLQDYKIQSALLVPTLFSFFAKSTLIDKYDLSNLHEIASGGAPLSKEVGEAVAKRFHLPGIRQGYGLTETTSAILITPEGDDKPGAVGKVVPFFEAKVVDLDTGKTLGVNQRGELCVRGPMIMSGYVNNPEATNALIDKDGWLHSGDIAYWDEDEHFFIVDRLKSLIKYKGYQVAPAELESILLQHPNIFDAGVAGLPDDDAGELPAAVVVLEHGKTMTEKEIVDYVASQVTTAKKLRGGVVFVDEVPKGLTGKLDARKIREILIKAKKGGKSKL
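Purified P. pyralis luciferase, 10 nM final, with Km-level 10 uM D-luciferin and 10 uM ATP in 50 mM Tris acetate pH 7.5, 10 mM Mg acetate, 0.01% Tween-20, 0.05% BSA; 6-point qHTS titration about 60 µM downward; luminescence read.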
NPC1 promoter act: qHTS Assay for NPC1 Promoter Activators. 320,000 compounds, 2.4% hits. Huh7 NPC1 promoter luciferase reporter, 24 h. Potency, µM (series often up to 9.22 µM), most hits filed as activators; further: nearly all actives have a fitted effect of over 60% in size
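Stable NPC1-promoter luciferase Huh7 line; cpd (DMSO) 24 h, 37 °C, 5% CO2; Amplite luciferase reagent 10 min RT; luminescence readout. qHTS format.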
ELG1 genotoxic: qHTS screen for small molecules that induce genotoxicity in human embryonic kidney (HEK293T) cells expressing luciferase-tagged ELG1 | HEK293T ELG1-luciferase reporter, luminescence, 16 h | Potency, µM (doses to about 46 µM), usual class: activators | 330,000 compounds, 1.3% hits; further: nearly all actives have a fitted effect of over 60% in size
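Step 1: seed 2,000 HEK293T ELG1-luciferase cells per well. Step 2: add compound or DMSO, incubate 16 hr at 37 °C. Step 3: ONE-Glo, 30 min at room temperature, read luminescence.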
SMN2 splice up: qHTS Assay for Enhancers of SMN2 Splice Variant Expression. HEK293 SMN2-luciferase splicing reporter, luminescence, 30-36 h. Potency, µM (highest dose often 46.1 µM), hits mostly activators. 210,000 compounds, 2.8% hits. AID 1458, 2008; further: nearly all actives have a fitted effect of over 55% in size
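qHTS luciferase splicing reporter: luminescence rises when SMN2 exon 7 is included in transfected HEK293 cells. Compound exposure lasted 30-36 h at 37C, with 4.5 mM final sodium butyrate as control, followed by a ONE-Glo read.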
A number is an active result; 0 = inactive; ? = inconclusive; - = no result given; ! = repeats disagree; [ ] = another dose, or the depositor's remark. The call rests on the fitted dose curve; in most records, active means well fitted curve in the direction sought with a large enough effect; inconclusive means small, poorly fitted or top-dose-only effect, or another doubt; inactive means no such curve, though single readings can be large; an effect the other way counts as inactive or inconclusive.

SMILES	Rab9 prom act	Luc counter	FLuc counter	NPC1 promoter act	ELG1 genotoxic	SMN2 splice up
COc1ccc(C(=O)Nc2ccc(Cl)cn2)cc1Cl	3.5µM	0	11µM	2.5µM	?	?
CCC(Sc1nncn2c1cc1oc(C)cc12)C(=O)Nc1ccc(F)cc1 (stereo not given)	-	-	0	-	-	-
CC(C)C(=O)Nc1cccc(-c2nc3ccccc3c(=O)o2)c1	0	0	?	0	0	0
COc1ccc2sc(NC(=O)NC(=O)c3c(Cl)cccc3Cl)nc2c1	0	-	19µM	0	0	-
COc1ccc(CN=C2NN=C(c3ccccc3)CS2)cc1	?	0	27µM	0	0	?
CCCCOc1ccc(C(=O)N/N=C/c2cn[nH]c2-c2ccc(OC)c(OC)c2)cc1	0	0	12µM	0	0	0
Cc1cc(-c2ccc(Cl)cc2)n2nc(C)cc2n1	0	-	0	0	0	-
CCCOc1ccc(NC(=O)c2cc3cc(C)ccc3[nH]2)cc1	?	-	0	1.8µM	0	-
Cc1cccc2nc(CSCc3ccco3)cn12	2.24µM	0	7.57µM	1.12µM	?	11.2µM
COc1ccc(NC(C)=O)cc1S(=O)(=O)Nc1ccccc1C(=O)NCCc1ccccc1	2µM	-	17µM	2.2µM	?	-
CC(=O)c1sc(NCc2ccccc2)nc1C	0	-	0	0	0	-
Cc1cc2nc(-c3ccc(SCc4ccc(C(=O)O)cc4)nc3)[nH]c2cc1C	?	0	4.3µM	?	?	-
COc1cc(OC)c(NC(=O)CCc2c(C)nc3c4c(C)cc(C)nc4nn3c2C)cc1Cl	-	-	0	-	-	0
CCN(Cc1ccccc1)Cc1c(O)ccc2c(=O)c(-c3ccccc3Cl)c(C(F)(F)F)oc12	-	-	0	-	-	0
CC(=O)Nc1ccc2nc(C3CC3)n(Cc3ccc(Cl)cc3)c(=O)c2c1	3.55µM	0	21.3µM	3.55µM	?	10µM
O=C1N=C(c2ccccc2)S/C1=C\c1cccs1	0	0	3.79µM	0	?	0
COc1cc2[nH]c(-c3cccc(F)c3)cc(=O)c2cc1OC	0	0	?	0	0	0
O=C(Nc1ccc(F)cc1)NC1CCCCCCC1	?	-	9.5µM	3.5µM	?	-
CNC(=O)Nc1ccc2nc(C)oc2c1	0	-	0	0	0	-
CC1CCc2sc(C(=O)NC(C)C3CCCO3)cc2C1 (stereo not given)	?	-	10.7µM	?	?	-
COc1ccc2oc(=O)c(C(=O)NC3CCCCCC3)cc2c1	0	-	15µM	0	?	-
CCc1ccc(-n2c(C)cc(/C=N/NC(=O)OC)c2C)cc1	0	0	19µM	0	0	0[1.84 µM]
Cc1nc(C)c(C(=O)Nc2ccc(Oc3ccccc3)cc2)o1	0	0	24µM	0	0	0
COc1cccc(NC(=O)CSc2nnc(-c3ccc(C)cc3)o2)c1	?	0	0	0	10µM	16µM
CC1=NN(C(N)=S)C(=O)C1N=Nc1ccc(Cl)cc1 (stereo not given)	4µM	-	3.4µM	4µM	7.3µM	-
SMILES	Rab9 prom act	Luc counter	FLuc counter	NPC1 promoter act	ELG1 genotoxic	SMN2 splice up
O=C(Nc1nnc(SCc2ccccc2)s1)c1cc2c(s1)CCCC2	0	0	?	0	?	0
COc1ccc(Nc2nc3ccccc3n3cnnc23)cc1	0	0	0	0	0	?
COc1ccc(-c2nc3ccccc3s2)cc1NC(=O)c1cc(OC)c(OC)c(OC)c1	-	-	?	-	-	0
Clc1ccc(-c2cn3c(n2)SCC3)cc1	1.4µM	0	19µM	1.8µM	0	11µM
O=C(NN1C(=O)/C(=C/C=C/c2ccco2)SC1=S)c1ccccc1O	0	-	19µM	0	0	-
CCOc1ccc(NC(=O)COc2ccc3c(c2)OCO3)cc1	0	-	0	0	0	-
CC(C)(C)C(=O)OCc1cn(-c2ccccc2)nn1	0	0	?	?	0	0
CNc1ccccc(-c2ccc3ccccc3n2)c1=O	3.5µM	0	9.5µM	?	?	11µM
Cc1ccc(-c2nn(C)c(=O)c3ccccc23)cc1S(=O)(=O)N1CCOCC1	0	0	0	0	?	?
CC(C)(C)C(=O)Nc1ccc(C(=O)NCc2cccnc2)cc1	-	0	?	-	-	0
Cc1cc(Br)ccc1NC(=O)CCNS(=O)(=O)c1cccc2nonc12	-	-	0	-	-	0
CC(C)(CO)CNC(=O)CCc1nnc(-c2ccc(-c3ccccc3)cc2)o1	0	-	23.9µM	0	0	-
CC(C)(C)C(=O)/C=c1\[nH]c(=O)/c(=C\c2ccc(F)cc2)s1	0	0	24µM	0	0	0
O=C(NCCSCc1ccco1)Nc1ccccc1	0	0	17µM	0	0	-
CCCC(=O)Nc1nnc(SCc2cc(=O)n3ccccc3n2)s1	-	-	0	-	-	-
O=S(=O)(Nc1cccc2ccccc12)c1ccccc1	0	-	0	0	0	-
Cc1ccc2c(c1)Sc1c(ccc3ccccc13)N2	2.51µM	-	12µM	?	?	-
Cc1c(C(=O)Nc2cccc([N+](=O)[O-])c2)cnn1-c1ccccc1	2.51µM	-	9.53µM	2.82µM	?	-
COCCn1c(C)cc(C(=O)COC(=O)c2ccc[nH]c2=O)c1C	?	0	3.01µM	?	?	0
O=C1CC(Cc2ccc(Cl)cc2)C(=O)N1c1ccccn1 (stereo not given)	0	0	0	0	0	32µM
C[C@@]12CCC(=O)C[C@@H]1CC(=O)[C@H]1[C@H]3CCC[C@]3(C)C(=O)C[C@@H]12 (tested in a mixture with another compound)	-	0	-	-	-	0
Clc1ccc(Nc2nc(C3CC3)cs2)cc1	1.6µM	0	7.6µM	3.2µM	6.5µM	11µM
NC(=O)c1cccnc1Nc1cccc([N+](=O)[O-])c1	1.78µM	0	15.1µM	3.98µM	?	-
Cc1nn(C)c(C)c1CNC(=O)Nc1cccc(Cl)c1	?	0	?	0	0	-
O=C(Nc1ccc2c(c1)OCCO2)N1CCN(c2ccc(F)cc2)CC1	0	0	0	0	0	0
SMILES	Rab9 prom act	Luc counter	FLuc counter	NPC1 promoter act	ELG1 genotoxic	SMN2 splice up
O=C(Cn1cc(S(=O)(=O)N2CCN(c3ccccc3F)CC2)c2ccccc2c1=O)Nc1ccc(F)cc1Cl	-	-	0	-	-	0
COc1cc(/C=N/N(C)c2ccccc2)ccc1O	?	0	2.4µM	?	4.6µM	?
CS(=O)(=O)c1ccc2nc(NC(=O)c3ccccc3Cl)sc2c1	0	-	16.9µM	0	0	-
Cc1ccc(N=C2NC(=O)/C(=C/C=C/c3ccco3)S2)cc1	0	0	?	0	0	?
CCOc1nc(-c2ccccc2)ccc1-c1noc(-c2cccs2)n1	0	0	?	0	0	0
O=C(CN1CCN(C(=O)c2ccc(-c3nc4ccccc4s3)o2)CC1)Nc1ccc(F)cc1	0	-	17µM	0	0	-
Cc1cc(-c2nnc3n2N=C(c2ccc(-c4ccccc4)cc2)CS3)n[nH]1	0	-	17µM	0	0	-
CN(C)S(=O)(=O)c1cccc(-c2cn3cc(Cl)ccc3n2)c1	0	0	?	0	?	0
